Consider nine targets from the supplement of paper PMC10849652.

Common to all, as to assay: log2 fold change, soluble protein after heating vs DMSO (PISA); higher = thermal stabilisation; K562 lysate, 10 uM; active = over 0.2 and 3.5 SD of the protein, either way, in both replicates (recomputed)
Compound in assay [1]: NCC(=O)Nc1ccc(-n2nc(C(F)(F)F)cc2-c2ccc3c(ccc4ccccc43)c2)cc1
The method in brief:
(§1)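 A 30 min treatment with 10 μM compound was applied to crude K562 extract at 1 mg/mL protein in PBS pH 7.4 with 1 mM MgCl2. Heating for 3 min spanned 48°C-58°C, after which aliquots were pooled, adjusted to 0.5% NP-40 at 4°C and spun at 21,000xg for 90 min. TMTpro 16plex LC-MS/MS of the supernatant, with channel sums equalised, gave values recorded as log-two fold change in thermal stability against solvent controls, from duplicates.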

Compound in a further assay: O=C(CCCCCCC(=O)Nc1ccccc1)NO [vorinostat]
The method in brief: as §1

Compound in the next assay: O=C(O)c1ccc2c(c1)nc(Nc1cccc(Cl)c1)c1ccncc12 [silmitasertib]
The method in brief: as §1

Compound in assay [2]: O=C1NC(=O)C(c2cnc3ccccn23)=C1c1cn2c3c(cc(F)cc13)CN(C(=O)N1CCCCC1)CC2
The method in brief: as §1

Compound in a further assay: c1cn2cc(-c3ccc4cn[nH]c4c3)nc(Nc3ccc(N4CCOCC4)cc3)c2n1 [entospletinib]
The method in brief:
as §1

Targets with a hit are over-represented here; the source holds about 8,800 in all. About 0.5% of all pairs of compound and target were hits. Values without a mark were called inactive.

UniProt Q8NCF5, sequence (Q8NCF5 whole entry, looked up): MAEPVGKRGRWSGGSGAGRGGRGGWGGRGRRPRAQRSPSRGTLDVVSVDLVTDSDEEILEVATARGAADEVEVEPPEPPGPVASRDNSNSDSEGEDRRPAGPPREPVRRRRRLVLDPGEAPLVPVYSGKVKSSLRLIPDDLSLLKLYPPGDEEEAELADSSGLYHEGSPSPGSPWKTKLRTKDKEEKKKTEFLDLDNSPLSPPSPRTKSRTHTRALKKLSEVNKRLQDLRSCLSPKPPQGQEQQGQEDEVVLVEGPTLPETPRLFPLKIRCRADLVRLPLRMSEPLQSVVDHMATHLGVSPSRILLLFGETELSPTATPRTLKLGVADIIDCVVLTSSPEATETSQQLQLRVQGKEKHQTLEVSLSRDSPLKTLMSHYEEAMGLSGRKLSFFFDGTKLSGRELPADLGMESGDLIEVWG
UniProt O00221, sequence (O00221 whole entry, looked up): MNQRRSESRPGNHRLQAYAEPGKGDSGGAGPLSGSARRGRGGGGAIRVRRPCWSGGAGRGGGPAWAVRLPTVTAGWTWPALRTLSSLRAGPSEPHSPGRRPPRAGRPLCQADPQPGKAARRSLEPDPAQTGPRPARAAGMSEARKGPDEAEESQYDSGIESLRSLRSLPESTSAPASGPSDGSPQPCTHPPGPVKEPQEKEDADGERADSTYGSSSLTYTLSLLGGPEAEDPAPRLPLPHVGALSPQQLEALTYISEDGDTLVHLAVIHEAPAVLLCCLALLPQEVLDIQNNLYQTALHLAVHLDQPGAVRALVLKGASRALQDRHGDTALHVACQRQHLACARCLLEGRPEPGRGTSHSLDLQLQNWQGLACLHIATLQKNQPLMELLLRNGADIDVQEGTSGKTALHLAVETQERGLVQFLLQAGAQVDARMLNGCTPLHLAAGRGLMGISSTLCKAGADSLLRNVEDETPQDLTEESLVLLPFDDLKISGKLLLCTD
UniProt Q6GQQ9, sequence (Q6GQQ9 whole entry, looked up): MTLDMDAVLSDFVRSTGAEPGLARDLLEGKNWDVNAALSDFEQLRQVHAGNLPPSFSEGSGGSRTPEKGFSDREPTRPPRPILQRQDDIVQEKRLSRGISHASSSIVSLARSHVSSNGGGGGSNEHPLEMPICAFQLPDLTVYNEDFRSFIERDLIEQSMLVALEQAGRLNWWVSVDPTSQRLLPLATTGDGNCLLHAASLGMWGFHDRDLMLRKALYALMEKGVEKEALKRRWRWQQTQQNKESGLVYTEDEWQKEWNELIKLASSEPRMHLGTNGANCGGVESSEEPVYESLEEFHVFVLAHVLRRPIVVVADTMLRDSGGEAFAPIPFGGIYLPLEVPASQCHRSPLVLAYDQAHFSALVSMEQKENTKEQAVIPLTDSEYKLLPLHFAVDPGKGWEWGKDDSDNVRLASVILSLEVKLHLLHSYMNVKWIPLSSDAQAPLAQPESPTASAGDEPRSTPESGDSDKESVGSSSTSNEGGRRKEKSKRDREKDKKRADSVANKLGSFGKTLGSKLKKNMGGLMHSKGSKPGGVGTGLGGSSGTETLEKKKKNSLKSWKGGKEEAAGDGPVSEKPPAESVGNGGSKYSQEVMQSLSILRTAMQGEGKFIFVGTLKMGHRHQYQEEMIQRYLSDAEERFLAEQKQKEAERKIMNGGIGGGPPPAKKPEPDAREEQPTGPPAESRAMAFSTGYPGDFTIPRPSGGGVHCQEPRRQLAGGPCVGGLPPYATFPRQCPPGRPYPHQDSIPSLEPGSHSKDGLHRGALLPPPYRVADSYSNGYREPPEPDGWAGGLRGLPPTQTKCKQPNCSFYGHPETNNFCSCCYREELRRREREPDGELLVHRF
UniProt P08651, sequence (P08651 whole entry, looked up): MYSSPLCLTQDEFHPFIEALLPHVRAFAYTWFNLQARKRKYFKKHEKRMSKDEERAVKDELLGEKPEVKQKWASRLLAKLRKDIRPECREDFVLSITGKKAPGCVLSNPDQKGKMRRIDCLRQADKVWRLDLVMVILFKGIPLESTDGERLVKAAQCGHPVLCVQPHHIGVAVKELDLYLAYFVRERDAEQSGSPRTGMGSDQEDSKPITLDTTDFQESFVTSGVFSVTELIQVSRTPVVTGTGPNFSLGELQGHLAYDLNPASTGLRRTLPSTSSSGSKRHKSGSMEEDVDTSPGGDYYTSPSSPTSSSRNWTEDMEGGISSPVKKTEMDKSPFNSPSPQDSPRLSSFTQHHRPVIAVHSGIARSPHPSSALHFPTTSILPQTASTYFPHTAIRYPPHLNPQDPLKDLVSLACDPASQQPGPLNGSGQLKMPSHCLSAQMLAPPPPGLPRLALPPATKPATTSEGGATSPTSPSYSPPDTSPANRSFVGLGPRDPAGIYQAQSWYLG
UniProt Q8WUM0, sequence (Q8WUM0 whole entry, looked up): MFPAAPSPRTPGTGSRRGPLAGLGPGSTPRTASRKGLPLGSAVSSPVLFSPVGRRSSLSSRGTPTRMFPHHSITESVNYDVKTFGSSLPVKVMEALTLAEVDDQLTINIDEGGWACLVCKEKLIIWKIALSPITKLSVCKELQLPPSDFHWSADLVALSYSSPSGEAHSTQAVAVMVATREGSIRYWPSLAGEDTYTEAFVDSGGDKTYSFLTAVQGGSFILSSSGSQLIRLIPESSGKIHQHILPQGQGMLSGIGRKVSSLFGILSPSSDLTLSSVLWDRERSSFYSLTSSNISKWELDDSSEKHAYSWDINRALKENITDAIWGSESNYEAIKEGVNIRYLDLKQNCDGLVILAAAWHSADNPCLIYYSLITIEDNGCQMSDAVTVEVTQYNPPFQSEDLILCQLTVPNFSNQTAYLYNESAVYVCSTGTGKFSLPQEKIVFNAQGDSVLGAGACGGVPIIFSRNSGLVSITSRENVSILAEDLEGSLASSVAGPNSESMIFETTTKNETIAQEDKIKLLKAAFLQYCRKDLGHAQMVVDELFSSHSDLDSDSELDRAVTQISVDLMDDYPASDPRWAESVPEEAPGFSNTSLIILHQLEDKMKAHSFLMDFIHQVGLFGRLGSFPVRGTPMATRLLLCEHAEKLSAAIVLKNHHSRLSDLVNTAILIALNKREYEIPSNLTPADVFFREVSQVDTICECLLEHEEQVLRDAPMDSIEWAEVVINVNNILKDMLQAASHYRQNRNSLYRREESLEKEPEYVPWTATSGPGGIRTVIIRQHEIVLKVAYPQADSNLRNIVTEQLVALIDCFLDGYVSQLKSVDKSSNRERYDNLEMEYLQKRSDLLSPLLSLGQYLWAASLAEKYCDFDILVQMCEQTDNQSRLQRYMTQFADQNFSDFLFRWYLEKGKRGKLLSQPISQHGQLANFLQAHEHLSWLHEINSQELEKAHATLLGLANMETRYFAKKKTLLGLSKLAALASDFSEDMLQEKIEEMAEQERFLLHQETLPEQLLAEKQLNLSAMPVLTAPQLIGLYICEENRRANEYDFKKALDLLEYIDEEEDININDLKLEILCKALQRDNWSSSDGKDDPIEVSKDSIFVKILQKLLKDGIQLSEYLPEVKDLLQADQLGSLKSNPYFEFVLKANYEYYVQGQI
UniProt Q9NPF4, sequence (Q9NPF4 whole entry, looked up): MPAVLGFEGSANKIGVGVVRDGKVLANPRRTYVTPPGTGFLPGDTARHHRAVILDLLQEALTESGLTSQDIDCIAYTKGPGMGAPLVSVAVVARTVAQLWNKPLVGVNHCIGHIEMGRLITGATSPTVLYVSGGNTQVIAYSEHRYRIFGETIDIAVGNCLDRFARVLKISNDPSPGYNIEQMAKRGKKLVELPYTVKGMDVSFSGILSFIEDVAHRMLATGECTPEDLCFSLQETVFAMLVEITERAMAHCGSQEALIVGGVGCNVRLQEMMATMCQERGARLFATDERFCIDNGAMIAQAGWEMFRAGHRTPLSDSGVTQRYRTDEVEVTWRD
UniProt O00483, sequence (O00483 whole entry, looked up): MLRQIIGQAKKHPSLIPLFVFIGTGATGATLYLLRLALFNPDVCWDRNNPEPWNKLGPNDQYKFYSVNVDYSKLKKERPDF
UniProt Q9BXS6, sequence (Q9BXS6 whole entry, looked up): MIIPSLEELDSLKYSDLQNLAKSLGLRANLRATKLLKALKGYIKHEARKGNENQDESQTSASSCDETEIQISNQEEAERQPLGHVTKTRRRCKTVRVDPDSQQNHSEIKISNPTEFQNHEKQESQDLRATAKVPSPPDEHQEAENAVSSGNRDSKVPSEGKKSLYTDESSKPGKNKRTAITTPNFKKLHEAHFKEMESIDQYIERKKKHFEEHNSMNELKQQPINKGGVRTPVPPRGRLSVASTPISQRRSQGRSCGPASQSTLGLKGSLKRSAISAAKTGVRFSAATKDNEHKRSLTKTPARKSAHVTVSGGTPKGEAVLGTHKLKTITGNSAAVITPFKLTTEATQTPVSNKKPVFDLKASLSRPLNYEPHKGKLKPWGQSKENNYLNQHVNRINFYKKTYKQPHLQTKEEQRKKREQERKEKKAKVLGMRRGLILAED

For the target NFATC2IP (UniProt Q8NCF5), the log2 fold change in assay [1] was 0.041; in the assay with vorinostat, -0.069; in the assay with silmitasertib it was -0.039; in assay [2] it was -0.07; in the assay with entospletinib, 0.041.
Consider NUSAP1 (UniProt Q9BXS6), for which the log2 fold change was 0.01 in assay [1]; 0.101 with vorinostat; -0.036 with silmitasertib; -0.003 in assay [2]; -0.001 with entospletinib.
With OSGEP (UniProt Q9NPF4), the log2 fold change is -0.001 in assay [1]; -0.038 with vorinostat; -0.109 with silmitasertib; 0.016 in assay [2]; 0.002 with entospletinib.
Regarding NDUFA4 (UniProt O00483), the log2 fold change in assay [1] was -0.041; in the assay with vorinostat, -0.017; with silmitasertib, -0.004; in assay [2], 0.01; with entospletinib, -0.029.
On to NCOR1 (UniProt O75376), for which the log2 fold change in assay [1] was 0.021; with vorinostat it was -0.239 (active); in the assay with silmitasertib it was -0.035; in assay [2], 0.014; in the assay with entospletinib, -0.01.
In the case of NFIC (UniProt P08651), the log2 fold change in assay [1] was 0.063; with vorinostat it was -0.083; in the assay with silmitasertib it was -0.026; in assay [2] it was -0.032; with entospletinib, -0.025.
Regarding NUP133 (UniProt Q8WUM0), the log2 fold change in assay [1] was 0.045; with vorinostat it was -0.195; with silmitasertib, 0.052; in assay [2] it was 0.011; with entospletinib, -0.033.
On to OTUD7B (UniProt Q6GQQ9), for which the log2 fold change is 0.044 in assay [1]; 0.331 (active) with vorinostat; -0.038 with silmitasertib; 0.194 in assay [2]; -0.04 with entospletinib.
For the target NFKBIE (UniProt O00221), the log2 fold change in assay [1] is -0.08; in the assay with vorinostat, 0.005; in the assay with silmitasertib, 0.114; in assay [2], -0.017; with entospletinib, -0.036.
